High-throughput results deposited in PubChem BioAssay by National Center for Advancing Translational Sciences (NCATS).
A selection: hits, their analogues and other compounds. The true share with any hit is near 6.5%.
Vaccinia mCherry: vaccinia inhibition (mCherry reporter); hit rate 0.63% among 310,000; AID 720579; Potency, µM (series often up to 36.5 µM), for inactives: top-dose activity change, negative = inhibition, actives largely listed as inhibitors; Vaccinia virus mCherry reporter infection, fluorescence; calls by dose curve; tested in A549 cells; note: potency is the fitted concentration of half-maximal effect; nearly all actives have a fitted effect of over 35% in size
Marburg entry inh: blocks Marburg virus binding to or entry into cells. Marburg virus pseudotyped entry inhibition, cell reporter. Potency, µM (top dose mostly 37.8 µM), without a hit: top-dose activity change, negative = inhibition, hits mostly inhibitors. hit rate 1.8% among 300,000; calls by dose curve; tested in HEK293 cells; note: potency is the fitted concentration of half-maximal effect
HCMV antiviral: human cytomegalovirus inhibition. hit rate 4.5% among 410,000. activity change, negative = inhibition, % at 57.5 µM. HFF cells, HCMV-luciferase reporter, 72 h; stronger effect = lower value. AID 1259415; in the data active = activity change below about -60%; inconclusive = no clear call, values can overlap the other calls; inactive = above about -39%
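Steps: HFFs plated, 16 h 37C; compounds added; HCMV-luciferase added to MOI 1 PFU/cell; 72 h 37C; OneGlo reagent, 5 min room temperature; luminescence read, normalized to controls.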
LASV entry inh: blocks Lassa virus binding to or entry into cells | Lassa virus pseudotype entry inhibition, cell reporter | hit rate 1.2% among 300,000 | Potency, µM (series often up to 37.9 µM), for the others: at the highest dose activity change, negative = inhibition, usual class: inhibitors; calls by dose curve; tested in HEK293 cells; note: potency is the fitted concentration of half-maximal effect; nearly all actives have a fitted effect of over 50% in size
FMDV antiviral: foot and mouth disease virus antiviral activity; FMDV antiviral cell-based qHTS; Potency, µM (titrated, usually from 57.9 µM), for the others: top-dose activity change, negative = inhibition, hits mostly inhibitors; hit rate 1.2% among 410,000; AID 1159524; calls by dose curve; tested in HEK293T cells; note: read-out not given here; potency is the fitted concentration of half-maximal effect; nearly all actives have a fitted effect of over 45% in size
Vaccinia Venus: vaccinia inhibition (Venus reporter). Vaccinia virus Venus reporter expression, fluorescence. Potency, µM (series often up to 36.5 µM), inactives show at the top dose activity change, negative = inhibition, most hits filed as inhibitors. hit rate 0.46% among 330,000. AID 720580; calls by dose curve; tested in A549 cells; note: potency is the fitted concentration of half-maximal effect; nearly all actives have a fitted effect of over 30% in size
* marks the source's active call; other numbers are inactive results; i = inactive; ? = inconclusive; . = no result given; ! = not active in a repeat; [ ] = another dose, or the depositor's remark. % is set by controls: 0 for no effect and ±100 for the full control effect.

SMILES | Vaccinia mCherry | Marburg entry inh | HCMV antiviral | LASV entry inh | FMDV antiviral | Vaccinia Venus
COc1ccc(C(=O)Nc2nnc(SCC(=O)NC3CC3)s2)cc1 | i | 10µM* | 94 | ? | 6% | -8%
CCOC(=O)c1c(NC(=O)c2ccc(S(=O)(=O)N3CCC(C)CC3)cc2)sc2c1CCN(C)C2 | -17% | . | -82* | 0%[46.1 µM] | -18% | ?
Cc1nc(NC(=O)/C=C/c2ccccc2)sc1C(=O)N(C)C | i | ? | 43 | 19% | 36% | -24%
CCC1=Nc2cc(C(=O)NCCN3CCOCC3)ccc2Sc2ccc(Br)cc21 | . | . | -30 | . | -27% | .
COc1cc(C2c3cc4c(cc3OC(C)(N3CCCC3)C2C)OCO4)cc(OC)c1OC (configuration not stated) | ? | ? | -68* | ? | -4% | ?
O=c1oc2ccccc2cc1-c1cn2ccccc2n1 | -7% | ? | -63* | 1.8µM* | 7.9µM* | ?
CCN(CC)S(=O)(=O)c1ccc2c(c1)N(CC(=O)N1CCN(c3ccc(Cl)cc3)CC1)C(=O)CO2 | -12% | . | -9 | 15%[46.1 µM] | -21% | -8%
NC1=NC[C@@H](CC2CCCCC2)N1CCc1cc(C(F)(F)F)cc(C(F)(F)F)c1 | ? | . | . | . | 35µM* | 10µM*
N#Cc1ccc2c(c1)C[C@]1(c3ccsc3)Oc3c(c(=O)oc4ccccc34)[C@H]2O1 | . | 5%[14.2 µM] | . | . | . | .
O=C(Nc1ccc(OC(F)F)c(Cl)c1)C(c1ccccc1)c1ccccc1 | . | . | -30 | . | 40µM* | .
COc1ccc(OC)c(CNC(=O)c2nn(-c3ccc(OC)c(Cl)c3)c(=O)c3c2c2ccccc2n3C)c1 | i | 0%[46.1 µM] | 14 | -6%[46.1 µM] | -18% | -3%
Cc1ccc(-c2cn(CCC(=O)O)c(=O)cn2)cc1 | . | . | -9 | . | . | .
CCOCCOC(=O)c1[nH]c2c(c1C)C(=O)CC(c1ccc(OC)c(OC)c1)C2 (configuration not stated) | -4% | ? | ? | ? | 22µM* | -7%
COc1ccc(CCNC(=O)c2cn(C)c3ccc(S(=O)(=O)N(C)C)cc3c2=O)cc1OC | -8% | 5%[46.1 µM] | 9 | 4%[46.1 µM] | 8% | -1%
Cc1ccc(-n2ncc3c(NCCCN(C)C)ncnc32)cc1Cl | -18% | . | 11 | ? | 22% | -19%
COc1ccc(C(=O)c2sc3nc(C)cc(-c4cccs4)c3c2N)cc1 | ? | -5% | -36 | 5% | -15% | ?
CC(C)CC1OC(C(C)C)Cc2[nH]c(=S)[nH]c(=O)c21 (configuration not stated) | . | . | ? | . | 0% | 0.013µM*
Cc1ccc(-c2c(C(=O)N(C)Cc3ccccc3)oc(=O)c3ccccc23)cc1 | -13% | ? | -65*! | -16%[46.1 µM] | -2% | -14%
Cc1cc2n(n1)CCC(=O)N2Cc1ccc(C(=O)Nc2cc(Cl)ccc2C)cc1 | -7% | . | -31 | ? | 0% | -4%
O=S(=O)(c1ccc(Cl)cc1)N1CCN=C1SCc1cccc(Cl)c1 | -6% | -16% | -62* | ? | ? | -26%
O=[N+]([O-])c1cc(S(=O)(=O)Nc2ccc(Cl)cc2)ccc1N/N=C/c1ccncc1 | ? | ? | -102* | -13%[46.1 µM] | -8% | ?
S=C(NCCCc1ccccc1)NCc1ccccc1 | -2% | ? | -83* | -27%[46.1 µM] | 28% | -5%
NN=C1c2cc(S(=O)(=O)NCCO)ccc2-c2ccc(S(=O)(=O)NCCO)cc21 | -7% | . | . | . | . | -10%
Cc1nn(C)c2c1c(C(F)(F)F)cc(=O)n2C(C)C(=O)NCCc1ccc(Cl)cc1 (configuration not stated) | -5% | . | -2 | -1%[46.1 µM] | -20% | -1%
O=C(N/N=C/c1cc2ccccc2nc1Cl)[C@H]1C[C@@H]1c1ccccc1 | i | ? | -39 | 0.37µM* | -20% | -15%
SMILES | Vaccinia mCherry | Marburg entry inh | HCMV antiviral | LASV entry inh | FMDV antiviral | Vaccinia Venus
CN(C)c1ccc(/C=C/c2ccnc3cc(Cl)ccc23)cc1 | -16% | . | . | . | . | 47%
Cc1cc(C(F)(F)F)c(C#N)c(SCC(=O)Nc2nc3ccccc3s2)n1 | -7% | 4.5µM* | -60* | ? | ? | 22%
O=C(NCCC1=CCCCC1)c1ccc(Cl)c(S(=O)(=O)N2CCCCC2)c1 | . | . | -81* | . | ? | .
O=C(c1n[nH]c2c1CCCC2)N1CCOc2ccc(C(O)C3CCCCC3)cc2C1 (configuration not stated) | -3% | . | . | . | -12% | -2%
CCN(CC)c1cc(CS(=O)c2ccccc2)nc(-c2ccccc2)n1 (configuration not stated) | -3% | ? | -61* | -9% | -29% | 0%
Cc1ccccc1NC(=S)Nc1cccc2cnccc12 | -8% | -5%[46.1 µM] | -65* | 5% | ? | 0%
Cc1ccc2cc(C=C(C#N)C#N)c(Cl)nc2c1 | -19% | -1% | 31 | 1% | 32µM* | 24%
CC(C)CCNc1nc(N)c([N+](=O)[O-])c(N2CCCCCC2)n1 | . | . | -94* | . | ? | .
COc1ccc(Nc2cc(C(=O)NCCCN3CCN(c4ccc(OC)cc4)CC3)c3ccccc3n2)cc1 | ? | . | -75* | ? | 40µM* | ?
CC(C)(C)c1ccc(C(=O)N2CCCN(C(=O)c3ccc(C(C)(C)C)cc3)CC2)cc1 | -10% | 7% | -5 | 1% | ? | -6%
Cc1cc(C)nc(NC(=O)c2c(Cl)cccc2Cl)n1 | -4% | 11%[46.1 µM] | 13 | 9% | -7% | -14%
Cc1ccc(Cn2c(SCC(=O)NCc3ccccc3Cl)nc3ccsc3c2=O)cc1 | -17% | . | -35 | 20%[46.1 µM] | -14% | -18%
CCn1c(-c2nonc2N)nc2ccncc21 | . | . | . | -6% | . | .
Oc1cc2c(cc1C(c1ccc(Cl)c(Cl)c1)N1CCCC1)OCO2 (configuration not stated) | ? | ? | -97* | 4%[46.1 µM] | ? | -7%
Cc1nc2c(ccc3nc(NC(=O)C(c4ccccc4)c4ccccc4)sc32)s1 | ? | -6% | 1 | 7% | 13µM* | ?
O=C(Nc1ccccc1N1CCN(C(=O)c2ccccc2)CC1)c1ccc([N+](=O)[O-])o1 | 11µM* | ? | ? | -15%[46.1 µM] | 0% | ?
O=C(Nc1ccc2c(c1)OCCO2)C1CCCN(S(=O)(=O)c2cccc3nsnc23)C1 (configuration not stated) | -12% | -4% | -77* | -30% | . | -8%
CN(C(=O)c1ccc2c(c1)N(Cc1ccc(F)cc1)C(=O)c1ccccc1S2(=O)=O)C1CCCCC1 | -8% | -31%[46.1 µM] | -5 | 3%[46.1 µM] | -7% | -8%
CCOCN(C(=O)Cn1cnc2cc(C)c(C)cc21)c1c(C)cccc1CC | -22% | ? | 7 | -6%[46.1 µM] | -13% | ?
COc1ccc2c(c1)c1nnc(SC)nc1n2Cc1ccccc1 | -10% | . | . | . | . | -10%
O=C1Nc2ccccc2/C1=N/N=C/c1ccc(-c2ccc([N+](=O)[O-])cc2)o1 | . | . | -83* | . | 0% | .
COC(=O)c1cc(NC(=O)Nc2cccc(Cl)c2)ccc1Cl | ? | ? | -99* | ? | . | ?
c1ccc2c(c1)sc[n+]2CCC1CCCCC1 | -7% | . | . | . | . | -6%
CCOc1ccc(CNC(=O)c2ccc(-c3nc(CS(=O)(=O)c4ccccc4)c(C)o3)cc2)cc1 | i | . | -34 | 39%[46.1 µM] | -10% | -17%
